Source: PubChem BioAssay
KB-V1 MDR tox: qHTS assay for MDR1-selective chemotherapeutics: Primary screen using the drug-selected MDR subline cells KB-V1. KB-V1 MDR cells viability, CellTiter-Glo, 72 h. Potency, µM (highest dose often 46.1 µM), usual class: cytotoxic. hit rate 3.4% among 400,000; further: nearly all actives have a fitted effect of over 60% in size
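Compound-treated KB-V1 multidrug-resistant cells, 72 h, 37 degrees C; viability by CellTiter-Glo. Fitted qHTS curves give the values.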
SW480 rereplic: A quantitative high throughput screen for small molecules that induce DNA re-replication in SW480 colon adenocarcinoma cells; Potency, µM (series often up to 46.1 µM), most hits filed as activators; SW480 DNA re-replication, Hoechst DNA content imaging, 48 h; AID 624297, 2012; hit rate 1.8% among 340,000; further: nearly all actives have a fitted effect of over 55% in size
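Readout is total intensity of Hoechst-stained nuclei, excited at 405 nm and collected at 500-530 nm. Compound treatment lasted 48 hr at 37 C in 5% CO2 before staining.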
MCF10A rereplic: A quantitative high throughput screen for small molecules that induce DNA re-replication in MCF 10a normal breast cells. MCF 10A DNA re-replication, Hoechst nuclear intensity, 48 h. Potency, µM (highest dose often 46.1 µM), hits mostly activators. hit rate 2.9% among 350,000. AID 624296, 2012; further: nearly all actives have a fitted effect of over 50% in size
ELG1 DNA repair: qHTS screen for small molecules that inhibit ELG1-dependent DNA repair in human embryonic kidney (HEK293T) cells expressing luciferase-tagged ELG1; AID 504467, 2011; HEK293T ELG1-luciferase reporter, luminescence, 16 h; DNA damage induced by 5-fluorouridine; Potency, µM (titrated, usually from 46.1 µM), most hits filed as inhibitors; hit rate 2.3% among 330,000; further: nearly all actives have a fitted effect of over 55% in size
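5-Fluorouridine DNA damage + compound/DMSO, 2,000 cells/well, 16 h, 37 °C/5% CO2. ONE-Glo, 30 min RT, luminescence. Readout = decrease in reporter signal.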
KB-3-1 cytotox: qHTS assay for MDR1-selective chemotherapeutics: Primary screen using the parental adenocarcinoma cell KB-3-1 | Potency, µM (series often up to 46.1 µM), actives largely listed as cytotoxic | AID 1347075, 2019 | KB-3-1 viability, CellTiter-Glo ATP luminescence, 72 h | hit rate 1.4% among 400,000; further: nearly all actives have a fitted effect of over 60% in size
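Here the drug-naive KB-3-1 line serves as comparator for MDR sub-line selectivity; cells received compound titrations, 72 h at 37 °C, then CellTiter-Glo readout.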
Numbers stand for hits; - = inactive; ? = inconclusive; . = no result given. Most compounds without a hit are left out; they make up all but 8.2% or so of the library. The call rests on the fitted dose curve; in most records, active means well fitted curve in the direction sought with a large enough effect; inconclusive means small, poorly fitted or top-dose-only effect, or another doubt; inactive means no such curve, though single readings can be large; an effect the other way counts as inactive or inconclusive.

SMILES	KB-V1 MDR tox	SW480 rereplic	MCF10A rereplic	ELG1 DNA repair	KB-3-1 cytotox
Cc1ccc(NC(=O)CSc2nnc(-c3n[nH]c4ccccc34)n2-c2ccccc2)c(C)c1	-	-	?	23µM	-
OC[C@@H]1CN(Cc2ccc3c(c2)OCO3)C[C@H](n2cnc3c(N4CCN(c5ccccc5)CC4)ncnc32)O1	-	.	.	.	-
N#CC1(NC(=O)COC(=O)C2CCN(S(=O)(=O)c3ccc4c(c3)OCCO4)CC2)CCCCC1	?	-	-	.	-
COc1ccc(C(c2sc3ncnn3c2O)N2CCN(c3ccccc3F)CC2)cc1OC (centres undefined)	1.6µM	-	-	?	2.9µM
CC(=O)[C@]1(O)Cc2c(O)c3c(c(O)c2[C@@H](O[C@H]2C[C@H](N)[C@H](O)[C@H](C)O2)C1)C(=O)c1ccccc1C3=O	1.8µM	-	-	.	0.073µM
CC(C)C[C@H](NC(=O)OC(C)(C)C)C(=O)N[C@@H](CO)[C@H](O)[C@@H]1C[C@@H]1C(=O)NC1CCCCC1	10µM	-	?	-	-
COCc1cc(C)nc2sc(C(=O)OC(C)C)c(N)c12	?	?	21µM	?	-
CCOc1ccccc1C1NC(c2ccc3c(c2)OCO3)=CC(c2ccccc2O)N1 (centres undefined)	-	.	.	.	-
CSc1ccc(C2c3c(oc4ccc(F)cc4c3=O)C(=O)N2c2ccc(C)cn2)cc1 (centres undefined)	-	.	.	.	-
CC(=O)N1CCC(C(=O)N2c3ccccc3N=C(c3ccc(C(F)(F)F)cc3)C2C(=O)NC(C)(C)C)CC1 (centres undefined)	-	.	.	.	-
COc1ccc(C=NNC(=S)NC23CC4CC(CC(C4)C2)C3)cc1OC	2.9µM	?	9.2µM	.	?
COc1ccc(-c2coc3cc4oc(=O)cc(-c5ccccc5)c4cc23)cc1F	?	?	6.5µM	-	2.9µM
O=C(O)c1ccc(N/N=C/c2ccc3c(c2)OCO3)cc1	?	-	-	?	20.6µM
CCOc1ccc(OCC)c(NC(=O)c2nnn(CC(=O)Nc3cc(C)cc(C)c3)c2N)c1	-	?	18.4µM	-	-
COc1ccccc1CNC(=O)C1CCN(c2nc3ccc(Cl)cc3[nH]2)CC1	-	.	.	.	-
Cc1ccc(-c2cc(C(=O)N/N=C/c3c[nH]c4ccccc34)n[nH]2)o1	-	3.7µM	-	?	-
Cn1c(SCC(=O)N/N=C/c2ccccn2)nnc1-c1ccccc1	-	-	-	-	-
COc1ccc(N2CCN(C(c3ccccc3)c3nnnn3Cc3ccccc3)CC2)cc1 (centres undefined)	-	.	.	.	-
COc1cccc(OC)c1OCCCNC1CCCC1	-	6.5µM	-	-	-
COc1ccc(S(=O)(=O)N2CCc3cc4c(cc3C2C)OCCCO4)cc1 (centres undefined)	-	-	-	-	-
CCCC1=Nc2cc(C(=O)NCCCOCC)ccc2Sc2ccccc21	1.03µM	?	?	-	0.517µM
Cc1ccc(CSc2nc(-c3ccc(C(C)(C)C)cc3)nc3cc(=O)[nH]n23)cc1	-	.	.	.	-
Cc1cc(NCCCCCCCNc2cc(C)nc3cc([N+](=O)[O-])ccc23)c2ccc([N+](=O)[O-])cc2n1	21µM	?	3.7µM	.	?
CCn1nnnc1SCC(=O)N(C)C1CCS(=O)(=O)C1 (centres undefined)	?	-	-	-	-
COc1ccc(COC(=O)C2CCN(C(=O)c3ccc(Cl)cc3)CC2)cc1F	-	-	15µM	-	?
SMILES	KB-V1 MDR tox	SW480 rereplic	MCF10A rereplic	ELG1 DNA repair	KB-3-1 cytotox
CCCCCCn1c2c(c(=N)c3c1CCC3)CCC2	-	-	-	?	2.06µM
CC1=NN(c2ccccc2)C(=O)/C1=C/C=C/c1ccc(N(C)C)cc1	-	-	-	-	-
COc1ccc(-c2cc3nc(N)cc(=O)n3[nH]2)cc1	-	.	.	.	?
CS(=O)(=O)c1ccc(Cl)c(NC(=O)CN2CCN(C(=O)c3cccs3)CC2)c1	-	-	-	-	-
COCCn1c(SCC(=O)N2CC(=O)Nc3ccccc32)nc2ccccc2c1=O	-	?	-	?	-
COc1cc(OC)c(NC(=O)CCCn2nc(C)c3sc4ccccc4c3c2=O)cc1Cl	-	.	.	.	-
N#CC1(NC(=O)COc2cccnc2[N+](=O)[O-])CCCCC1	?	-	-	?	-
Cc1ccc(NC(=O)CCc2c(C)nc3ncnn3c2C)cc1Cl	-	.	.	.	-
Cc1cccc(N2CCN(CCCNC(=O)C3CCCN(c4ncnc5c4nc4n5CCCCC4)C3)CC2C)c1 (centres undefined)	?	?	?	12µM	?
O=C(CCCCC(=O)NN=Cc1ccccc1O)NN=Cc1ccccc1O	-	1.46µM	?	.	?
CN(Cc1ccc(F)cc1)C(=O)CN1CCN(S(=O)(=O)c2ccc3c(c2)OCCCO3)CC1	?	.	.	.	-
O=C(OCCN1CCN(C2=NS(=O)(=O)c3ccccc32)CC1)c1cccc(Br)c1	-	-	-	-	-
CCCCN(CC)CCCNC(=O)Nc1sc2nc3n(c(=O)c2c1C)CCC(C)CC3 (centres undefined)	-	.	.	.	-
N#Cc1c(C(F)(F)F)cc(-c2cccs2)nc1SCC(=O)Nc1ccc(F)cc1	-	.	.	.	-
O=C(N/N=C/c1ccccn1)c1ccccc1	-	-	?	?	-
Cc1ccc(S(=O)(=O)Nc2ccc3ccccc3c2[N+](=O)[O-])cc1	-	-	18µM	.	-
Cn1c(=O)c2c(nc(NCCc3ccccc3)n2Cc2cccc(Br)c2)n(C)c1=O	?	.	.	.	-
COCCn1c(N)c(C(=O)Nc2sc3c(c2C(=O)OC)CCCC3)c2nc3ccccc3nc21	-	-	-	-	-
Cc1cccc(CN2CCc3c(OCC(=O)N4CCCc5ccccc54)cccc3C2=O)c1	?	-	?	?	16.4µM
O=C(NCc1ccco1)c1sc(=S)n2c1[nH]c(=O)c1ccccc12	21µM	-	?	-	?
CCN(Cc1nc2ccccc2c(=O)[nH]1)C(=O)COc1ccccc1-c1ccccc1	?	-	?	?	-
CC(C)CNC(=O)c1cccc(NC(=O)Cc2ccc(Br)cc2)c1	3.3µM	1.5µM	-	?	?
Cc1ccc(C)c(S(=O)(=O)N2CCCC2CNC(=O)C(=O)NCc2ccccn2)c1 (centres undefined)	-	18µM	-	-	-
Sc1nnc(-c2ccc(Cl)cc2)n1Cc1ccccc1	?	-	-	-	-
NCCc1c(C(=O)O)[nH]c2ccc([N+](=O)[O-])cc12	10.3µM	-	-	-	?
COc1cc(C)c(/C=C/C(C)=C/C=C/C(C)=C/C(=O)O)c(C)c1C	-	-	8.2µM	.	-
CCc1ccccc1NC(=O)CN1CCN(CC(=O)Nc2ccc3c(c2)OC2(CCCCC2)O3)CC1	-	8.2µM	6.5µM	.	?
CCOc1ccc2nc(NC(=O)c3cccc(-c4cc5ccccc5oc4=O)c3)sc2c1	?	16µM	?	-	-
